Inconclusive results are not listed. Where a call stands in place of a potency, no number is given. Active and inactive are the calls of the source. Unless noted, calls come from the whole dose curve; as a rule, active = well fitted curve in the direction sought with a large enough effect in the repeat runs; inconclusive = weak or mixed curves; inactive = no such curve, though single readings can be large; an effect the other way counts as inactive or inconclusive.
molecular target: Androgen receptor (Homo sapiens) (UniProt P10275); assay: qHTS assay to identify small molecule antagonists of the androgen receptor (AR) signaling pathway using the MDA cell line in the presence of 0.5 nM R1881 (AID 1259243); conditions: MDA-kb2 MMTV-luciferase, R1881 0.5 nM, 16 h; series mostly up to 42.5 µM; note: nearly all actives have a fitted effect of over 50% in size; note: potency is the fitted concentration of half-maximal effect
Sequence (P10275 whole entry, looked up): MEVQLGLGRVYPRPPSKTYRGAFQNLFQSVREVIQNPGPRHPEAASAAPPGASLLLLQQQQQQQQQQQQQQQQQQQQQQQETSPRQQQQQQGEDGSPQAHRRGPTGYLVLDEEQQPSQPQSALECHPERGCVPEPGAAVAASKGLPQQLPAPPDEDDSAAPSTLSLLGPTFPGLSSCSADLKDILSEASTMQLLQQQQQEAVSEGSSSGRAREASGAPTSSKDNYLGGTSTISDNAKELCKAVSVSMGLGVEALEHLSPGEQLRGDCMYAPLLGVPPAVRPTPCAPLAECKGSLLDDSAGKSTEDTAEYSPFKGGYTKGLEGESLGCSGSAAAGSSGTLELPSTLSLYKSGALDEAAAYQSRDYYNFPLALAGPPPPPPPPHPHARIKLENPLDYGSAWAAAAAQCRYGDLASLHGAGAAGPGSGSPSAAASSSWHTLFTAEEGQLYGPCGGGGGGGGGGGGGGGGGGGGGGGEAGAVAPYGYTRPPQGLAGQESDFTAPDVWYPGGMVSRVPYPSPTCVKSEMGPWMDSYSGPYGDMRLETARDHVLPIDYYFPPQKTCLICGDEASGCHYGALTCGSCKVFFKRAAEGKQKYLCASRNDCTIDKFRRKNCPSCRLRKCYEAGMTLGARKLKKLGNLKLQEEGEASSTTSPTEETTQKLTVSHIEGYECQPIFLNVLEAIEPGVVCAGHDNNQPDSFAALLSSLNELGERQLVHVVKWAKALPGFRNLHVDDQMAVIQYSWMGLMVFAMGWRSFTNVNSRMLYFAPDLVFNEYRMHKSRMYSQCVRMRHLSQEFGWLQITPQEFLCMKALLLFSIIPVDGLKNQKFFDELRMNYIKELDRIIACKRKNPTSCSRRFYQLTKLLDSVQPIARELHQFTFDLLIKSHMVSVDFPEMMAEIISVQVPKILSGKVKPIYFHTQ
Summary of the method: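 Luciferase luminescence is the read-out: compounds are tested for suppressing 0.5 nM R1881-driven MMTV reporter activity in MDA-kb2 cells after 16 hr at 37C.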

Row | Compound | Potency
1 | CCOC(=O)[C@@H](C)Oc1ccc(Oc2nc3ccc(Cl)cc3o2)cc1 | inactive
2 | CCCCCCCCSCCO | inactive
3 | CC1(C)C2=CCCC(C)(C)[C@]23CC[C@H]1C3 | inactive
4 | C[Si]1(C)O[Si](C)(C)O[Si](C)(C)O1 | inactive
5 | CC1=NN(c2ccc(C(=O)O)cc2)C(=O)C1 | inactive
6 | CCCCC1C(=O)N(c2ccccc2)N(c2ccc(O)cc2)C1=O (configuration not stated) | 26.6 µM (active)
7 | Cc1ccc(Nc2nccc(N(C)c3ccc4c(C)n(C)nc4c3)n2)cc1S(N)(=O)=O | 11.9 µM (active)
8 | COc1ccc([C@@H]2Sc3ccccc3NC(=O)[C@@H]2O)cc1 | inactive
9 | c1cnc2c(n1)CCCC2 | inactive
10 | CCOC(=O)C(C)Oc1ccc(Oc2nc3ccc(Cl)cc3o2)cc1 (configuration not stated) | inactive
11 | C=CC(=C)CCCC(C)(C)OC(C)=O | inactive
12 | Nc1c(I)cc(I)c(C(=O)N(CCC(=O)O)c2ccccc2)c1I | inactive
13 | COC(=O)c1cc(Cl)ccc1NS(=O)(=O)C(F)(F)F | inactive
14 | NCC1CCCC(CN)C1 (configuration not stated) | inactive

molecular target: Estrogen receptor (Homo sapiens) (UniProt P03372); assay: qHTS assay to identify small molecule antagonists of the estrogen receptor alpha (ER-alpha) signaling pathway using the BG1 cell line in the presence of 0.1 nM 17-beta-estradiol (AID 1259244); conditions: VM7Luc4E2 (BG1) ERE-luciferase, antagonist mode, 0.1 nM E2, 22 h; series mostly up to 92.4 µM; note: nearly all actives have a fitted effect of over 50% in size; note: potency is the fitted concentration of half-maximal effect
Sequence (P03372 whole entry, looked up): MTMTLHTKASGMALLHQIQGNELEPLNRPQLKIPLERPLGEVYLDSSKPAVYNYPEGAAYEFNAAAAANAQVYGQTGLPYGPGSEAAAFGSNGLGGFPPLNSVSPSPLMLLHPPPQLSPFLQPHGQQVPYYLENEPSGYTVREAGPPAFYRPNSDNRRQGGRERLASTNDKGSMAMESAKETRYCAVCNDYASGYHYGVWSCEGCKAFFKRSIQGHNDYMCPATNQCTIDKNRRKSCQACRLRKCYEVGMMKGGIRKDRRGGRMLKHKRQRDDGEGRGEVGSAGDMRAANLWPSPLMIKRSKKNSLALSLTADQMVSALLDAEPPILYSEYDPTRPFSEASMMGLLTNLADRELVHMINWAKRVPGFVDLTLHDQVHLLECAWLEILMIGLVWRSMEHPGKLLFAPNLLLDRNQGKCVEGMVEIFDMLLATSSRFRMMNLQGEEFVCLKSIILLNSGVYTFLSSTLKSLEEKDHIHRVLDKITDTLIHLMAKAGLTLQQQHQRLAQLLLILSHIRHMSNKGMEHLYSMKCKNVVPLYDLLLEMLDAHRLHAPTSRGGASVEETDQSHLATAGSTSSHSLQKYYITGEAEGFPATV
Summary of the method: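 Cells: VM7Luc4E2, endogenous ER-alpha, 4x ERE-luc stable. Pre-culture 5 d, phenol red-free, charcoal-stripped FBS. Plated 24 h, compound + E2 0.1 nM final, 22 h 37C/5% CO2. Readout ONE-Glo luminescence.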

Row | Compound | Potency | activity change, negative = inhibition
15 | CC(C)(C)C(=O)C(Oc1ccc(Cl)cc1)n1ccnc1 (configuration not stated) | inactive | 
16 | Cc1oncc1C(=O)Nc1ccc(C(F)(F)F)cc1 | inactive | 
17 | COC(=O)[C@@H]1CC2=CC(=O)CC[C@]2(C)[C@@]23O[C@@H]2C[C@@]2(C)[C@@H](CC[C@@]24CCC(=O)O4)[C@H]13 | inactive | 
18 | CCC(C(=O)OCCOCCN(CC)CC)c1ccccc1 (configuration not stated) | inactive | 
19 | CN1C(=O)CC(C)(c2ccccc2)C1=O (configuration not stated) | inactive | 
20 | CN1CCN(c2c(F)cc3c(=O)c(C(=O)O)cn4c3c2OCN4C)CC1 |  | 2.06% [at 19 µM] (inactive)
21 | Cc1cc(O)c(C(C)C)cc1Cl | inactive | 
22 | CCOc1cc(N)c(Cl)cc1C(=O)NCC1CN(Cc2ccc(F)cc2)CCO1 (configuration not stated) | inactive | 
23 | CC(=O)Oc1ccc(C(=C2CCCCC2)c2ccc(OC(C)=O)cc2)cc1 | inactive | 
24 | COc1cc2[nH]c(=O)[nH]c(=O)c2cc1OC | inactive | 
25 | CC(=O)[C@H]1CC[C@H]2[C@@H]3C=CC4=CC(=O)CC[C@@]4(C)[C@@H]3CC[C@]12C | inactive | 
26 | CCn1cc(C(=O)O)c(=O)c2cc(F)c(N3CCNCC3)nc21 | inactive | 
27 | CC(CCc1ccc2c(c1)OCO2)NN (configuration not stated) | inactive | 
28 | CCCCC(=O)O[C@]1(C(=O)CO)CC[C@H]2[C@@H]3CCC4=CC(=O)CC[C@]4(C)[C@H]3[C@@H](O)C[C@@]21C | inactive | 
29 | CN1CCCN=C1/C=C/c1cccs1 | inactive | 
30 | O=C(NCCCN1CCOCC1)c1ccc(Cl)cc1 | inactive | 
31 | CCCCCC=CCC=CCCCCCCCC(=O)OCC | inactive | 
32 | CC(=O)CC(c1ccc([N+](=O)[O-])cc1)c1c(O)c2ccccc2oc1=O (configuration not stated) | inactive | 
33 | CCc1nn(CCCN2CCN(c3cccc(Cl)c3)CC2)c(=O)n1CCOc1ccccc1 | 11.9 µM (active) | 
34 | CC1CN(c2cc3c(cc2F)c(=O)c(C(=O)O)cn3-c2ccc(F)cc2F)CCN1 (configuration not stated) |  | -1% [at 8.39 µM] (inactive)
35 | O=C(CCCCCCC(=O)Nc1ccccc1)NO | 3.35 µM (active) | 
36 | O=C(O)C(Cc1cc(I)c(O)c(I)c1)c1ccccc1 (configuration not stated) | inactive | 
37 | O=C1OCCN1/N=C/c1ccc([N+](=O)[O-])o1 | inactive | 
38 | CCC1(C)CC(=O)NC1=O (configuration not stated) | inactive | 
39 | N#C[C@@H]1C[C@@H]2C[C@@H]2N1C(=O)[C@@H](N)C12CC3CC(CC(O)(C3)C1)C2 | inactive | 
40 | CC1(C)O[C@@H]2C[C@H]3[C@@H]4CCC5=CC(=O)C=C[C@]5(C)[C@H]4[C@@H](O)C[C@]3(C)[C@]2(C(=O)CO)O1 | inactive | 

system: not listed separately; assay: qHTS assay to identify small molecule phospholipidosis (PLD) inducers (AID 1259344; active = well fitted curve in the direction sought with a large enough effect; an effect the other way counts as inactive or inconclusive); conditions: HepG2 phospholipidosis, LipidTOX Red imaging, 24 h; series mostly up to 38.3 µM
Summary of the method: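 HepG2 cells on collagen I, attached 4 h at 37 C, were co-treated with compound and LipidTOX Red dye for 24 h at 37 C, then fixed with paraformaldehyde plus Hoechst 33342 and imaged by high-content microscopy for phospholipid accumulation.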

Row | Compound | outcome | PLD induction
41 | CC(C)(C)C(=O)C(Oc1ccc(Cl)cc1)n1ccnc1 (configuration not stated) | inactive | 
42 | Cc1oncc1C(=O)Nc1ccc(C(F)(F)F)cc1 | inactive | 
43 | COC(=O)[C@@H]1CC2=CC(=O)CC[C@]2(C)[C@@]23O[C@@H]2C[C@@]2(C)[C@@H](CC[C@@]24CCC(=O)O4)[C@H]13 | inactive | 
44 | CCC(C(=O)OCCOCCN(CC)CC)c1ccccc1 (configuration not stated) | inactive | 
45 | CN1C(=O)CC(C)(c2ccccc2)C1=O (configuration not stated) | inactive | 
46 | CN1CCN(c2c(F)cc3c(=O)c(C(=O)O)cn4c3c2OCN4C)CC1 | inactive | 
47 | Cc1cc(O)c(C(C)C)cc1Cl | inactive | 
48 | CCOc1cc(N)c(Cl)cc1C(=O)NCC1CN(Cc2ccc(F)cc2)CCO1 (configuration not stated) | inactive | 
49 | CC(=O)Oc1ccc(C(=C2CCCCC2)c2ccc(OC(C)=O)cc2)cc1 | inactive | 
50 | CCCCC1C(=O)N(c2ccccc2)N(c2ccc(O)cc2)C1=O (configuration not stated) | inactive | 
51 | COc1cc2[nH]c(=O)[nH]c(=O)c2cc1OC | inactive | 
52 | CC(=O)[C@H]1CC[C@H]2[C@@H]3C=CC4=CC(=O)CC[C@@]4(C)[C@@H]3CC[C@]12C | inactive | 
53 | CCn1cc(C(=O)O)c(=O)c2cc(F)c(N3CCNCC3)nc21 | inactive | 
54 | CC(CCc1ccc2c(c1)OCO2)NN (configuration not stated) | inactive | 
55 | CCCCC(=O)O[C@]1(C(=O)CO)CC[C@H]2[C@@H]3CCC4=CC(=O)CC[C@]4(C)[C@H]3[C@@H](O)C[C@@]21C | inactive | 
56 | CN1CCCN=C1/C=C/c1cccs1 | inactive | 
57 | O=C(NCCCN1CCOCC1)c1ccc(Cl)cc1 | inactive | 
58 | CCCCCC=CCC=CCCCCCCCC(=O)OCC | inactive | 
59 | CC(=O)CC(c1ccc([N+](=O)[O-])cc1)c1c(O)c2ccccc2oc1=O (configuration not stated) | inactive | 
60 | CCc1nn(CCCN2CCN(c3cccc(Cl)c3)CC2)c(=O)n1CCOc1ccccc1 | inactive | 
61 | CC1CN(c2cc3c(cc2F)c(=O)c(C(=O)O)cn3-c2ccc(F)cc2F)CCN1 (configuration not stated) | inactive | 
62 | O=C(CCCCCCC(=O)Nc1ccccc1)NO | inactive | 
63 | O=C(O)C(Cc1cc(I)c(O)c(I)c1)c1ccccc1 (configuration not stated) | inactive | 
64 | O=C1OCCN1/N=C/c1ccc([N+](=O)[O-])o1 | inactive | 
65 | CCC1(C)CC(=O)NC1=O (configuration not stated) | inactive | 
66 | N#C[C@@H]1C[C@@H]2C[C@@H]2N1C(=O)[C@@H](N)C12CC3CC(CC(O)(C3)C1)C2 |  | -3.21% [at 7.66 µM] (inactive)
67 | CC1(C)O[C@@H]2C[C@H]3[C@@H]4CCC5=CC(=O)C=C[C@]5(C)[C@H]4[C@@H](O)C[C@]3(C)[C@]2(C(=O)CO)O1 | inactive | 

From PubChem BioAssay (Tox21)
